These results are taken from PubChem BioAssay (NCATS).

Each structure is given as a SMILES string. Inconclusive results are not listed. Values without a mark were called inactive. Activity calls are given as the source filed them. Calls follow the shape of the full dose curve.

For this test, the target named is Retinoic acid receptor RXR-alpha (Homo sapiens) (UniProt P19793). Briefly: qHTS assay for small molecule agonists of retinoid X receptor alpha signaling (AID 588544). As to conditions: HEK293T RXRa-UAS-bla, beta-lactamase reporter, 18 h; series mostly up to 76.7 µM; activation: at the top concentration. From the text: NIH Chemical Genomics Center [NCGC] U.S. Environmental Protection Agency [EPA] National Institutes of Environmental Health Sciences [NIEHS] National Toxicology Program [NTP] NCGC Assay Overview The Retinoid X receptor (RXR), a nuclear hormone receptor is expressed in liver, spleen, placenta, epidermis, central nervous system. These receptors are able to form homo and heterodimers with other nuclear receptors and due to this heterodimerizing ability, RXR functions as master regulators producing diverse physiological effects. Three subtypes of RXR exist; alpha, beta and gamma. Retinoid X receptor alpha (RXR-alpha) has potential roles in metabolic signaling pathways, skin alopecia, dermal cysts, cardiac development, insulin sensitization etc. Therefore screening environmental chemicals on RXR-alpha signaling can be used for the studies focused on such therapeutic applications.
Chain of Retinoic acid receptor RXR-alpha (Homo sapiens) (P19793 whole entry, looked up): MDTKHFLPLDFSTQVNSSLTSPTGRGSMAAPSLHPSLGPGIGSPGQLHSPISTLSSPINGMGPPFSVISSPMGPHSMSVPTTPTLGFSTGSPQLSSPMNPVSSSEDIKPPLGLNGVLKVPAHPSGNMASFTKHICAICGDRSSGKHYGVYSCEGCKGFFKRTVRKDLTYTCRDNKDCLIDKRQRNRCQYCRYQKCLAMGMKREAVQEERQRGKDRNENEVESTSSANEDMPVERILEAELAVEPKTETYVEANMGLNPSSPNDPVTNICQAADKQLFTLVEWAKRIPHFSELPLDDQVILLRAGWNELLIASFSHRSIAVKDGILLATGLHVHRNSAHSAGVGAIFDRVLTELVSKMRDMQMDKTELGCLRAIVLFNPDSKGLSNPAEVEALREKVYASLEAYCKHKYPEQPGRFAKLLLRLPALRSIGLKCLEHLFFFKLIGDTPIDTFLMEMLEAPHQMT
NCGC Assay Protocol Summary Using a beta-lactamase reporter-gene under control of Retinoid X receptor--alpha (RXR-alpha) response element, a cell-based assay [GeneBLAzer (RXR-alpha -UAS-bla assay developed by Invitrogen] was used to measure RXR-alpha ligands signaling. GeneBLAzer RXR-alpha -UAS-bla HEK293T cells were used with assay medium containing 2% charcoal-stripped FBS. The assay was performed in clear bottom black Greiner 1536-well plates. 9-cis-retinoic acid was used in the screen as the positive control. Library compounds were measured for their ability to stimulate the reporter gene activity. Compounds were screened in a titration series in 1536-well format. The fluorescence intensity (405 nm excitation, 460/530 nm emission) was measured using an EnVision plate reader. Data was normalized relative to 9-cis-retinoic acid control (500 nM, 100%), and DMSO only wells (basal, 0%). Concentration-response titration points for each compound were fitted to the Hill equation yielding concentrations of half-maximal stimulation (EC50) and maximal response (efficacy) values. qHTS protocol for RXR-alpha beta-lactamase assay in agonist mode [Step] [Parameter] [Value] [Description] 1. Reagent; 6 uL; 2500 cells/well 2. Incubation; 37 C for 4 hrs 3. Compounds; 23 nL; 0.59 nM to 92 uM 4. Controls (9-cis-retinoic acid); 23 nL, - One column with dose response, start 38 uM, 1:3 dilutions in duplicates - Final concentrations of 500 nM and 50 nM in two columns 5. Incubation; 37 C for 18 hrs 6. Detection reagent; 1 uL of CCF4-dye 7. Incubation; RT for 2 hrs 8. Detection; Fluorescence; Envision plate reader
(In qHTS, concentration-response curves come from the screen itself.)
Turning to `COC(=O)CCC(=O)OC`, the “activation” value was 0.897%. On to `CCCCC(CC)COCC1CO1` (stereo not given), for which the “activation” value is -6.94%. Same read-out and setting: the result for `O=[N+]([O-])c1cc(C(F)(F)F)ccc1Cl` reads 0.0781%. As for `Cc1cc(C)cc(O)c1`, the “activation” value is 5.88%.

With `CC(CCl)OC(C)CCl` (stereo not given), the “activation” value was 6.69%.

Consider `Cc1ccc(C)c([N+](=O)[O-])c1`, for which the “activation” value is 3.78%. Still for that read-out and setting: the result for `CCOCCO` reads -4.18%; that for `CC(N)CN` (stereo not given), 1.3%; that for `Cc1ccc2cccnc2c1`, -2.34%. Still for that read-out and setting: for `O=[N+]([O-])c1cccc(Cl)c1` the value was 2.6%; for `C=Cc1ccccc1C=C`, 6.9%. `CNc1ccc([N+](=O)[O-])cc1`: the “activation” value was -17.2%. Same read-out and setting: the result for `CC(C)CO` reads 1.58%; that for `O=Cc1ccc(C(=O)O)cc1`, -6.76%; that for `CCCOCC(C)OCC(C)O` (stereo not given), 4.34%.

As to `Clc1ccc(Cl)c(Cl)c1Cl`, the result was inactive.

As for `CCN(Cc1ccccc1)c1ccccc1`, the “activation” value was 7.42%. The same measure, in the same setting: the result for `CCCCCCCCCCCCOCC1CO1` (stereo not given) reads -10.9%; that for `CC1CCC2CC1C2(C)C` (stereo not given), 0.615%. On to `CC(C=O)Cc1ccc(C(C)(C)C)cc1` (stereo not given), for which the outcome was inactive. As for `CC(C)C(C)C`, the “activation” value is 5.3%. On the same count and under the same terms, for `O=Cc1ccccc1Cl` the value was 10.5%. With `O=C1NC(=O)c2cc([N+](=O)[O-])ccc21`, the “activation” value is -2.07%.

Turning to `O=C(O)c1c(Cl)cccc1Cl`, the “activation” value was 7.55%. On the same count and under the same terms, the result for `Cc1ccc(CO)cc1` reads -9.47%; that for `OCCO`, -1.15%; that for `O=C(O)c1ccc(CO)o1`, -4.15%. As for `Cc1ccco1`, the “activation” value was 4.19%. Same read-out and setting: the result for `O=Cc1ccc(Cl)cc1` reads 3.11%. As to `NC(=O)c1cccc([N+](=O)[O-])c1`, the “activation” value was -0.558%. Still for that read-out and setting: the result for `COc1ccc(N)c(C)c1` reads 8.59%; that for `CC(O)COC(C)(C)C` (stereo not given), 3.07%. With `CCC(C)(C)C(=O)O`, the “activation” value was 5.02%. Same read-out and setting: the result for `CC/C=C1/OC(=O)c2ccccc21` reads 2.8%; that for `CCOCCOCC`, 6.91%; that for `O=C(O)c1ccccc1[N+](=O)[O-]`, 12%. The same measure, in the same setting: the result for `O=[N+]([O-])c1cccc(C(F)(F)F)c1` reads 8.18%. With `c1ccc(Oc2ccccc2)cc1`, the result was inactive. With `CC(C)C=O`, the “activation” value was -2.62%. Still for that read-out and setting: for `O=C(O)CCSSCCC(=O)O` the value was 6.17%.
